Test results as given in ChEMBL document CHEMBL1961873, “Compounds: GSK PKIS; Assays: Nanosyn kinase panel” (2012).

What was measured:
[1] = target: Protein kinase C gamma type (Homo sapiens) (UniProt P05129); details: at 1 µM;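 further: each value is an averaged percent inhibition of the enzyme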
[2] = target: T1, Protein kinase C iota type (Homo sapiens) (UniProt P41743); details: at 0.1 µM
T1 sequence (whole entry): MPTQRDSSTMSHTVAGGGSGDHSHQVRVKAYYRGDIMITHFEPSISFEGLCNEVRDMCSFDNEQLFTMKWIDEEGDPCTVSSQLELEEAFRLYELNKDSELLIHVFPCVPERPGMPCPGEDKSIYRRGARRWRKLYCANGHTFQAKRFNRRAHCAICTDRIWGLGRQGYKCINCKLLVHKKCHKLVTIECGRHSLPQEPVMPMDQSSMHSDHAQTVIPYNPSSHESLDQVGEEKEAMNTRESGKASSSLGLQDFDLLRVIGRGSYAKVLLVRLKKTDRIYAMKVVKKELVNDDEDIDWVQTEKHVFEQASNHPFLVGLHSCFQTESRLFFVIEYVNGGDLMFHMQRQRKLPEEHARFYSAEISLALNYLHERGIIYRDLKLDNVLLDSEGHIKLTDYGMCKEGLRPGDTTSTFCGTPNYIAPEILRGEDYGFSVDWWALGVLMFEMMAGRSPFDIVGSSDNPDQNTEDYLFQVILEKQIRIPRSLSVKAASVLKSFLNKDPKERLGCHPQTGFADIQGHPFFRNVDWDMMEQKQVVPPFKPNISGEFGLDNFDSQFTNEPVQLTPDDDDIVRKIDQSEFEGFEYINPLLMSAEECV

[3] = target: T1, Protein kinase C iota type (Homo sapiens); details: at 1 µM
[4] = target: Protein kinase C theta type (Homo sapiens) (UniProt Q04759); details: at 0.1 µM
Chain of Protein kinase C theta type (Homo sapiens) (Q04759 whole entry, looked up): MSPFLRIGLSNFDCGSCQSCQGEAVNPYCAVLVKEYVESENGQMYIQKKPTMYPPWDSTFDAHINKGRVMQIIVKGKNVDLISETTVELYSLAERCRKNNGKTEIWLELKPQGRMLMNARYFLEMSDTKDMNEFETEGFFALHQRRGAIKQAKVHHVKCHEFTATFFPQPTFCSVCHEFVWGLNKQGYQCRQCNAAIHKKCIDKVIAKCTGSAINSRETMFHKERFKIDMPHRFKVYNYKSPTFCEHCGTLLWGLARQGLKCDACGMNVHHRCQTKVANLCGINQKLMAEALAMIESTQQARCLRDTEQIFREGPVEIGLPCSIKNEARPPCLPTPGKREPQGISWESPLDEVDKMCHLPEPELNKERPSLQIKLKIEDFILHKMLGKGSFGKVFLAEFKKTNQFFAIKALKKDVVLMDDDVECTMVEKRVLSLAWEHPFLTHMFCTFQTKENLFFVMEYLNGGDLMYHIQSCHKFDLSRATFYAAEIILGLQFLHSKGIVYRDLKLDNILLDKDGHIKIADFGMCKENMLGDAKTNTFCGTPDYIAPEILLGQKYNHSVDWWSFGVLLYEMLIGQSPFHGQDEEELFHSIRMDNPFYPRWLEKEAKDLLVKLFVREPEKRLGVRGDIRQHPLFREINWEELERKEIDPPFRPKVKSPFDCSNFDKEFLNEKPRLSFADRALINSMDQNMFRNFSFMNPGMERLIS

[5] = target: Protein kinase C theta type (Homo sapiens) (UniProt Q04759); details: at 1 µM
[6] = target: Protein kinase C beta type (Homo sapiens) (UniProt P05771); details: at 0.1 µM
Chain of Protein kinase C beta type (Homo sapiens) (P05771 2-671 limits assumed): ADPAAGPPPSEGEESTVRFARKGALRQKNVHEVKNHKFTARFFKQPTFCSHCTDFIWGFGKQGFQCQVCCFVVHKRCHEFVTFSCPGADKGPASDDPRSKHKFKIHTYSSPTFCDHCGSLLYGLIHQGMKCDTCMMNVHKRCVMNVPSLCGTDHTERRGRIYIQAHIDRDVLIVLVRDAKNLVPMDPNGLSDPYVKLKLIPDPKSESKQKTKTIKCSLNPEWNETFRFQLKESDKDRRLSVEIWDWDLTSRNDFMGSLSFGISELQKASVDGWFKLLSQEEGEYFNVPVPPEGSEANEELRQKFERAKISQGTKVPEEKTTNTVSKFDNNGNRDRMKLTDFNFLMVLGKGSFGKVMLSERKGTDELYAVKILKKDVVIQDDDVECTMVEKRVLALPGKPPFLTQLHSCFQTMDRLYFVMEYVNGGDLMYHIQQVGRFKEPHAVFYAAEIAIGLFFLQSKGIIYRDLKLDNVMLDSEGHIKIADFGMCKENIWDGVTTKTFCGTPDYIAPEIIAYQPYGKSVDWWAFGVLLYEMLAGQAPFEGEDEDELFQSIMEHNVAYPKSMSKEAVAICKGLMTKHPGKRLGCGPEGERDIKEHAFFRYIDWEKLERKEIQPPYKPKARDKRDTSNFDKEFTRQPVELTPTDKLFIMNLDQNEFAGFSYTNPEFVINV

[7] = target: Protein kinase C beta type (Homo sapiens) (UniProt P05771); details: at 1 µM
[8] = target: T2, Serine/threonine-protein kinase D1 (Homo sapiens) (UniProt Q15139); details: at 0.1 µM
T2 sequence (whole entry): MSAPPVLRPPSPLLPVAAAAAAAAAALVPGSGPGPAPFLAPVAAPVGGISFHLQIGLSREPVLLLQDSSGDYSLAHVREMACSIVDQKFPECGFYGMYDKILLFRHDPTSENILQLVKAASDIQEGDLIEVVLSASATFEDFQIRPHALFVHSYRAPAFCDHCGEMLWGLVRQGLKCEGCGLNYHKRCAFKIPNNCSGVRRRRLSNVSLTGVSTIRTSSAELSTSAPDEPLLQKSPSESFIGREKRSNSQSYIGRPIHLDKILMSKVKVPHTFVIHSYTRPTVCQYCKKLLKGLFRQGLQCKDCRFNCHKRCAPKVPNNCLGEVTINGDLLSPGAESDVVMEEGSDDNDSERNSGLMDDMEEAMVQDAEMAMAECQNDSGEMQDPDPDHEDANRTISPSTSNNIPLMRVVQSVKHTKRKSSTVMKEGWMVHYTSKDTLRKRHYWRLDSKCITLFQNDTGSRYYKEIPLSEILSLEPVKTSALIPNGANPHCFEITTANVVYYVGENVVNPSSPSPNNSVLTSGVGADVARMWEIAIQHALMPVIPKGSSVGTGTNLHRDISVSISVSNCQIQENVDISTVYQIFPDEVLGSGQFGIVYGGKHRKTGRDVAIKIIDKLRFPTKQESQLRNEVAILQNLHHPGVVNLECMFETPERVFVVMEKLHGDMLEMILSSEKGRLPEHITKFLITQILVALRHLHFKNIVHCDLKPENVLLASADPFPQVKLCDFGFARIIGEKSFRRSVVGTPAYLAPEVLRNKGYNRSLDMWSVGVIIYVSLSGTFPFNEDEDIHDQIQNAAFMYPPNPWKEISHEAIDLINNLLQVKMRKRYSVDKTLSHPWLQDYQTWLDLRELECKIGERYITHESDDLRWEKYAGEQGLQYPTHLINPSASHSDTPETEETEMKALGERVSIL

[9] = target: T2, Serine/threonine-protein kinase D1 (Homo sapiens); details: at 1 µM
[10] = target: T3, Serine/threonine-protein kinase D2 (Homo sapiens) (UniProt Q9BZL6); details: at 0.1 µM
T3 sequence (whole entry): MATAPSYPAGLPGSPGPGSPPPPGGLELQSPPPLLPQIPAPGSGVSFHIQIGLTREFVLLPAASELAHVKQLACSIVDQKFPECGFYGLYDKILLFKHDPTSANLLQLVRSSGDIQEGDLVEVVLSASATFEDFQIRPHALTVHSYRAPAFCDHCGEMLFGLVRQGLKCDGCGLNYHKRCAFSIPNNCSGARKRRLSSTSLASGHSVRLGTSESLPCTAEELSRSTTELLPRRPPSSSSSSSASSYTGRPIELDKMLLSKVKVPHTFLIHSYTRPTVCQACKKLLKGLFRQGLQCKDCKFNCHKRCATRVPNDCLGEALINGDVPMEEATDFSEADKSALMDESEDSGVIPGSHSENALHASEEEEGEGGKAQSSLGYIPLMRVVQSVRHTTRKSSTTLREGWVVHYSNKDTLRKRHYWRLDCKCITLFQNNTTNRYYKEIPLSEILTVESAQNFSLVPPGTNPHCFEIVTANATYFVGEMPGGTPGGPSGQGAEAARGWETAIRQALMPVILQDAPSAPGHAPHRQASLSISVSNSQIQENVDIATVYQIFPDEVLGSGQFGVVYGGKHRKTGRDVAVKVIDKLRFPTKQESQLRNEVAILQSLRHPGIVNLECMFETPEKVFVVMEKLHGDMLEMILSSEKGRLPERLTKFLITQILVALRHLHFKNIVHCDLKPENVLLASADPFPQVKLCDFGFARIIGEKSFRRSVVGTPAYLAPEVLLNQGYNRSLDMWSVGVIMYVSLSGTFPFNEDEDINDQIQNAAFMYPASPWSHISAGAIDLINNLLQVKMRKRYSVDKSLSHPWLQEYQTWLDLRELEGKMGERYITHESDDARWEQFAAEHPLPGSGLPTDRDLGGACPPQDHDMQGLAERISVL

[11] = target: T3, Serine/threonine-protein kinase D2 (Homo sapiens); details: at 1 µM
[12] = target: T4, Serine/threonine-protein kinase D3 (Homo sapiens) (UniProt O94806); details: at 0.1 µM
T4 sequence (whole entry): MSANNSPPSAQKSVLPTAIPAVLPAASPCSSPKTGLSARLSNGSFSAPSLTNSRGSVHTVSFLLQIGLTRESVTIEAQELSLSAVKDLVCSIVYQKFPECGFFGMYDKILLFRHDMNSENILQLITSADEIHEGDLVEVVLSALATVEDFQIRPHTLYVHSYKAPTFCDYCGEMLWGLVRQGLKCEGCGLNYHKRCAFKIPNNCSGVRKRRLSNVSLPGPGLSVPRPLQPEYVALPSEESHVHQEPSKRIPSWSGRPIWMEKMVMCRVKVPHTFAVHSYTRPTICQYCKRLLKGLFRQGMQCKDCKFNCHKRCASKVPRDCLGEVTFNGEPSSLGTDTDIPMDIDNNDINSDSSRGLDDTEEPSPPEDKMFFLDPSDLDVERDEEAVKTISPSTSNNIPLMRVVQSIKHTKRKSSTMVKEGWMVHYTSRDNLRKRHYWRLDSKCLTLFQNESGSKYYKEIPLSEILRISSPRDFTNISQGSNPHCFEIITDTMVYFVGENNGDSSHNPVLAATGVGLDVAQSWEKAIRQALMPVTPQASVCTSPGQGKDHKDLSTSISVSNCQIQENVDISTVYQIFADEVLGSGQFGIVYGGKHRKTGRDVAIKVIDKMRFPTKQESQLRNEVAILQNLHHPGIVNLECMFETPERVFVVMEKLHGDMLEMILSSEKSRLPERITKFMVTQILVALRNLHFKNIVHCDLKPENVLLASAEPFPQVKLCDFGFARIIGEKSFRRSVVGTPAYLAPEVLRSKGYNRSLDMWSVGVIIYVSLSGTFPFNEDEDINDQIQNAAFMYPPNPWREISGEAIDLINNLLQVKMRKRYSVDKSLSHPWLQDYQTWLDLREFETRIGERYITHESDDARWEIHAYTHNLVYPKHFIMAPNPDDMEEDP

[13] = target: T4, Serine/threonine-protein kinase D3 (Homo sapiens); details: at 1 µM
[14] = target: T5, cGMP-dependent protein kinase 1 (Homo sapiens) (UniProt Q13976); details: at 0.1 µM
T5 sequence (whole entry): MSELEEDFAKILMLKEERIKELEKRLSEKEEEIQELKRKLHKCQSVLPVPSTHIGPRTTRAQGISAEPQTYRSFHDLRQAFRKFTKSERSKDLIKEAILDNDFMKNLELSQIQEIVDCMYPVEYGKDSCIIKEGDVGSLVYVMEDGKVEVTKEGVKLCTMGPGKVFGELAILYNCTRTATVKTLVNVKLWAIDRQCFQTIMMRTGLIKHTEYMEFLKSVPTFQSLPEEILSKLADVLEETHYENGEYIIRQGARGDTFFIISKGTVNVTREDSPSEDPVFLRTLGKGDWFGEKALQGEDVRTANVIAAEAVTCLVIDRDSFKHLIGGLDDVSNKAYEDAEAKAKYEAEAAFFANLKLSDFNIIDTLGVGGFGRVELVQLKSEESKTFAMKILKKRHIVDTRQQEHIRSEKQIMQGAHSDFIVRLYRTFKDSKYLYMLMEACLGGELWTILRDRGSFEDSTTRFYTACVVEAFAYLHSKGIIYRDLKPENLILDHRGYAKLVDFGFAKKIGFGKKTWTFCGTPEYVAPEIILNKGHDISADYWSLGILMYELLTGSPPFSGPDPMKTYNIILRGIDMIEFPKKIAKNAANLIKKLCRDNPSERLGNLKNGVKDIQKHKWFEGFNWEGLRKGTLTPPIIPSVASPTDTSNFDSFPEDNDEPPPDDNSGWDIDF

[15] = target: T5, cGMP-dependent protein kinase 1 (Homo sapiens); details: at 1 µM
[16] = target: T6, cGMP-dependent protein kinase 2 (Homo sapiens) (UniProt Q13237); details: at 0.1 µM
T6 sequence (whole entry): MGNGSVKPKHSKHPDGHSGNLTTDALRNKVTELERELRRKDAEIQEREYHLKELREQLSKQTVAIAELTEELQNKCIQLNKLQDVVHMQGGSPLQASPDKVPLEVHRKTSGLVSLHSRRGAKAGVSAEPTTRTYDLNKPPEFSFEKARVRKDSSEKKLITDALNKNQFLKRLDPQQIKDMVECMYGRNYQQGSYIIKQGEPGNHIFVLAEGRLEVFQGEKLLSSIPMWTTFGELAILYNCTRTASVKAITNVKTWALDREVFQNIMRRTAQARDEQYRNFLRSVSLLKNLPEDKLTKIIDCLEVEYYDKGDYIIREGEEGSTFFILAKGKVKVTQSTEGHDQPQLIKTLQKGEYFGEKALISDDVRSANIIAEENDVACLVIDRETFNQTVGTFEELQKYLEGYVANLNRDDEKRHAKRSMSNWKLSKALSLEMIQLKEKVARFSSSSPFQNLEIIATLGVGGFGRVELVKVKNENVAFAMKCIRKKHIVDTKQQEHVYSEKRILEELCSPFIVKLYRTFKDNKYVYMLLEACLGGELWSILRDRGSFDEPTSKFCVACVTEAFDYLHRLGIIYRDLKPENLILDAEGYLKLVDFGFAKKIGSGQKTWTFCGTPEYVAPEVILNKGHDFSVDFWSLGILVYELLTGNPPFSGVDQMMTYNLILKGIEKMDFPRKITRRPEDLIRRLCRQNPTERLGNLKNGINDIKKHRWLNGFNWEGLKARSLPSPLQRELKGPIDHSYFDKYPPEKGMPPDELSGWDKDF

[17] = target: T6, cGMP-dependent protein kinase 2 (Homo sapiens); details: at 1 µM
[18] = target: T7, cAMP-dependent protein kinase catalytic subunit PRKX (Homo sapiens) (UniProt P51817); details: at 0.1 µM
T7 sequence (whole entry): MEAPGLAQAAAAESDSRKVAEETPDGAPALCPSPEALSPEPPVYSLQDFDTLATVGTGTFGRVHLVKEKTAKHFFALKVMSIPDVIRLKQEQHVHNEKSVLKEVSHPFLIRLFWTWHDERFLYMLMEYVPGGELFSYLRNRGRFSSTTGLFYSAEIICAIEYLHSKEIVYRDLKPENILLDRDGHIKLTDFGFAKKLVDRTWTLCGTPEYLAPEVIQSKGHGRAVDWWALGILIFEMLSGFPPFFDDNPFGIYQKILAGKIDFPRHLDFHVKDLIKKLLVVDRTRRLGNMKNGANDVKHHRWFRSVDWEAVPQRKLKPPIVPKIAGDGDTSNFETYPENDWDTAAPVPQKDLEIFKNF

[19] = target: T7, cAMP-dependent protein kinase catalytic subunit PRKX (Homo sapiens); details: at 1 µM
[20] = target: Rho-associated protein kinase 1 (Homo sapiens) (UniProt Q13464); details: at 0.1 µM;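 further: values are mean percent inhibition of ROCK1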
Chain of Rho-associated protein kinase 1 (Homo sapiens) (Q13464 2-1354 limits assumed): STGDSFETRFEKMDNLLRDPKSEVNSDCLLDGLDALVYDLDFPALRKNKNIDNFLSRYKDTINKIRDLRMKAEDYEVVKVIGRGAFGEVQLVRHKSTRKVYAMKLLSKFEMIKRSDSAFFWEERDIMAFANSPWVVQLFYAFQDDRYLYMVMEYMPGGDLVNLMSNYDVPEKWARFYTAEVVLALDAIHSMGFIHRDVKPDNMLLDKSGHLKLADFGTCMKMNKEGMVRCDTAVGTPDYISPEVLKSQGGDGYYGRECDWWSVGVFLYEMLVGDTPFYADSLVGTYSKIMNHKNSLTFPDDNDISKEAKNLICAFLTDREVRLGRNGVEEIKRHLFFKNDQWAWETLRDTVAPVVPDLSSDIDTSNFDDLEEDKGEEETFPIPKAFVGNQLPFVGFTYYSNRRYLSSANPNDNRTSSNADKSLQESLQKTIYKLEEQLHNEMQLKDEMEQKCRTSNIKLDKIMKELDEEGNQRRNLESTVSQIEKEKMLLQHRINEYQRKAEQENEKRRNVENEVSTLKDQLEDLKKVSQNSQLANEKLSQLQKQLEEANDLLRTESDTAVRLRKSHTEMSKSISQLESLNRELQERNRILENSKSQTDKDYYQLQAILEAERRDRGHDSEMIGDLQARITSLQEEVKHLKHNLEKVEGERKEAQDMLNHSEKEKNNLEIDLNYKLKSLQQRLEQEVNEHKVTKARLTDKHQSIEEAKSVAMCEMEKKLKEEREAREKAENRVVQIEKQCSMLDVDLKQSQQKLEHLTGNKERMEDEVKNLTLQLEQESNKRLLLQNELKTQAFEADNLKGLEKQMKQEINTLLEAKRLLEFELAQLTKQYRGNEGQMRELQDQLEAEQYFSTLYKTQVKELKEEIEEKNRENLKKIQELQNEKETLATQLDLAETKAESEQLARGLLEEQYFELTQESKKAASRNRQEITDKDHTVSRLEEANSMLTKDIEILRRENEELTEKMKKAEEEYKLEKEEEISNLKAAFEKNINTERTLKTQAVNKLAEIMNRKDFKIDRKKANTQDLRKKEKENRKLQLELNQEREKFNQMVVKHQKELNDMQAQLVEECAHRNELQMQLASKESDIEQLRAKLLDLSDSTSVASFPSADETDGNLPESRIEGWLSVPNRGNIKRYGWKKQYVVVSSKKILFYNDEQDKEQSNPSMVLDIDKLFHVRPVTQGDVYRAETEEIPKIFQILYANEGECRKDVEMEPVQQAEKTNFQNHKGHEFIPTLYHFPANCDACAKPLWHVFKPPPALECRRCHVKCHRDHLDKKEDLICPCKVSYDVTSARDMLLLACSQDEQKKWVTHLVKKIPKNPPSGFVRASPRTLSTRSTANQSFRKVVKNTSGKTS

SMILES | inhibition [1] [%] | inhibition [2] [%] | inhibition [3] [%] | inhibition [4] [%] | inhibition [5] [%] | inhibition [6] [%] | inhibition [7] [%] | inhibition [8] [%] | inhibition [9] [%] | inhibition [10] [%] | inhibition [11] [%] | inhibition [12] [%] | inhibition [13] [%] | inhibition [14] [%] | inhibition [15] [%] | inhibition [16] [%] | inhibition [17] [%] | inhibition [18] [%] | inhibition [19] [%] | inhibition [20] [%]
CC(=O)Nc1cccc(C#Cc2cncnc2Nc2ccc(OCc3cccc(F)c3)c(Cl)c2)n1 | 1.63 | 0.57 | -0.05 | 1.96 | 3.96 | 2.66 | 2.15 | -0.03 | -2.44 | -1.45 | -0.67 | -1.15 | -1.81 | 2.8 | 3.25 | 3.49 | 6.99 | 1.81 | 5.08 | 1.28
COc1ccccc1Nc1ncc(-c2ccccc2)o1 | 3.53 | 3.88 | 3.75 | 3.4 | 3.02 | 1.12 | 1.8 | 4.01 | 5.46 | 3.84 | 2.18 | 4.57 | 4.66 | 3.64 | 1.96 | 3.07 | 2.81 | 2.55 | 3.03 | 2.99
COc1cc2ncn(-c3cc(OCc4ccccc4C(F)(F)F)c(C(N)=O)s3)c2cc1OC | 0.51 | 3.36 | 3.32 | 2.16 | 3.1 | 1.23 | 2 | 0.73 | 0.99 | 1.16 | -1.87 | 0.67 | -0.49 | 2.93 | 0.86 | 1.68 | 1.12 | 1.89 | 2.8 | 1.68
Cc1nn(C)c2cc(N(C)c3ccnc(Nc4cccc(S(N)(=O)=O)c4)n3)ccc12 | 10.3 | 2.3 | 3.87 | 1.21 | 2.49 | 2.72 | 6.99 | 2.29 | 4.44 | 3.66 | 4.2 | 2.9 | 3.56 | 4.25 | 6.59 | 2.42 | 5.81 | 2.89 | 5.35 | 1.17
